Shown are actives, neighbours in structure and some others; about 21% of the full set was active somewhere.
CYP2C9 activ: activators of human CYP2C9; activation factor at 5 µM; P11712; recombinant CYP2C9, luciferin-H conversion, luminescence; stronger effect = higher value; factor 1 = untreated enzyme, 0 = blocked; 96,000 tested, 1.4% active;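 active = activation factor of 2 or more for CYP2C9 at a 5 µM dose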
Target sequence (P11712 whole entry, looked up): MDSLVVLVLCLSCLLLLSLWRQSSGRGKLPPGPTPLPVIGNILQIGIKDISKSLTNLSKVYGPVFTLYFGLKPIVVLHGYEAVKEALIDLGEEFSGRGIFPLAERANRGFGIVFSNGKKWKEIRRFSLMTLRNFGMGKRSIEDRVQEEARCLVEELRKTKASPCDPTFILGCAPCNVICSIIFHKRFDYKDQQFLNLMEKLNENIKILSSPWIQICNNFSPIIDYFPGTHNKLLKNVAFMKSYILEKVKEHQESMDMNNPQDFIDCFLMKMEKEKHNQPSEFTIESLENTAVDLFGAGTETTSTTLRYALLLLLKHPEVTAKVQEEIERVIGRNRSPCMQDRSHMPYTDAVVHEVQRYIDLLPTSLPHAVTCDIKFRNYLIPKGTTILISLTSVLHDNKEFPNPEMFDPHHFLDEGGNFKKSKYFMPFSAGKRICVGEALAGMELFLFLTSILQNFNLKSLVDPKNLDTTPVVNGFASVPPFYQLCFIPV
CYP2C19 act: activators of human cytochrome P450 2C19 | 96,000 tested, under 10 active | recombinant CYP2C19, luciferin-H EGE luminescence; stronger effect = higher value; 0 = fully inhibited enzyme, 1 = untreated enzyme | AID 1025 | activation factor at 5 µM;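 active = activation factor of at least 2 at 5 µM in the primary screen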
CYP2C9 inh: inhibitors of human CYP2C9. P11712. CYP2C9 Supersomes, luciferin-H conversion, luminescence. inhibition, % at 5 µM. 96,000 tested, 20% active. AID 777;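 active = blocking of liver enzyme CYP2C9 beyond about 50% at 5 µM, limit read from the data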
MRP resist rev: compounds reversing MRP-mediated drug resistance; H69AR cells + 2 uM doxorubicin, CellTiter-Glo, 72 h; differential viability (reversal), % at 10 µM; 85,000 tested, 0.04% active; AID 602;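 active = viability drop by adding the cancer drug above about 55%, with treated viability meeting a 40% cutoff, limit read from the data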;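 also: larger differential means the compound sensitizes cells more to doxorubicin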
MRP-1 activ: activators of MRP-1 | 140,000 tested, 0.61% active | viability increase, % at 10 µM | AID 799 | H69AR cells + doxorubicin, viability rescue, CellTiter-Glo;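 active = viability gain under doxorubicin at or above a set limit, the compound median plus 3 SD, cut at about 4.7% in these data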;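 also: MRP-1 overexpressing cells given doxorubicin 25 µM after compound pretreatment; 18-22 h compound pretreatment then 72 h with doxorubicin before readout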
CYP2C19 inh: human CYP2C19 inhibition; P33261; CYP2C19 Supersomes, luciferin-H EGE luminescence, 30 min; inhibition, % at 5 µM; 96,000 tested, 21% active;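 active = CYP2C19 inhibition above a set limit at 5 µM in the primary screen, cut at about 50% in these data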
A number is an active result; – = inactive; · = not tested or not shown.

SMILES	CYP2C9 activ	CYP2C19 act	CYP2C9 inh	MRP resist rev	MRP-1 activ	CYP2C19 inh
Cc1ccc(Cl)cc1NC(=O)CC1NCCNC1=O (configuration not stated)	·	·	·	–	–	·
O=C(CN(c1ccc(Cl)c(C(F)(F)F)c1)S(=O)(=O)c1ccccc1)N/N=C/c1cccc2c1OCCO2	–	–	59.8	·	–	–
O=C(CSc1nc2ccccc2c(=O)[nH]1)Nc1ccc(S(=O)(=O)N2CCCC2)cc1	–	–	96	–	–	–
CCCCCn1c(N)c(-c2nc3ccccc3o2)c2c([N+](=O)[O-])nn(CC)c(=O)c21	·	·	·	·	–	·
COc1ccc(OC)c(-n2nnnc2SCC(=O)NCCc2ccccc2)c1	–	–	54.0	–	–	60.5
Cc1csc(NC(=O)c2nc3nc(C)cc(C)n3n2)n1	–	–	–	–	–	–
CCOC(=O)C(Cc1ccccc1)NS(=O)(=O)c1ccc(NC(C)=O)cc1 (configuration not stated)	–	–	–	–	–	66.7
c1ccc(C(Cc2nc(-c3ccccn3)no2)c2ccccc2)cc1	–	–	54.5	–	–	–
CCN=C(NCC)SC1CC(=O)N(c2cccc(OCC)c2)C1=O (configuration not stated)	2.1	–	–	–	–	76
CCOC(=O)c1cnc2c(OC)cccc2c1N1CCN(c2ccc(OC)cc2)CC1	–	–	73	–	–	67
CCn1c(SCC(=O)Nc2ccccc2C(=O)OC)nnc1-c1ccc(N)cc1	–	–	–	·	–	98
Fc1ccc(CNC(=S)Nc2ccc(OC(F)F)cc2)cc1	·	·	·	·	–	·
Cc1ccc(N(CC(=O)NCc2cccs2)S(=O)(=O)c2cccs2)cc1	–	–	74.3	–	–	95.9
CCc1c(C)nc2ncnn2c1N1CCCC(C(=O)Nc2ccc(NC(C)=O)cc2)C1 (configuration not stated)	–	–	–	–	–	–
O=C(CNC(=O)C12CC3CC(CC(C3)C1)C2)N1CCN(S(=O)(=O)/C=C/c2ccccc2)CC1	·	·	·	·	–	·
COc1cc(Cl)c(C)cc1NC(=O)COc1cc(C)nc(C(C)C)n1	–	–	51	–	–	–
Cc1ccc(NC(=O)CN(c2ccccc2)S(=O)(=O)N(C)C)cc1	·	·	·	·	–	·
Cc1cccc(NS(=O)(=O)c2cc(C(=O)NCCC3=CCCCC3)ccc2Cl)c1	–	–	68	·	–	–
CCOC(=O)N1CCN(C(=O)C2CCN(S(=O)(=O)c3ccc(C)cc3)CC2)CC1	–	–	–	–	–	–
CSCC[C@@H](Nc1nc(-c2ccccc2)nc2c1oc1ccccc12)C(=O)O	–	–	64	–	–	–
COc1ccc(C(c2c(O)ccc3ccccc23)N2CCOCC2)c(OC)c1 (configuration not stated)	–	–	92.7	–	–	86.9
COc1ccc(-c2c(C)nn(-c3ccccc3)c2N)cc1OC	·	·	·	–	–	·
CCCS(=O)(=O)N1CCN(C(=O)COc2ccccc2)CC1	–	–	–	–	–	59
COc1ccc(C(=O)CC(Nc2ccc([N+](=O)[O-])cc2)c2ccc(Cl)cc2)cc1 (configuration not stated)	–	–	78.1	·	–	66.6
O=C1c2ccccc2C(=O)N1CCCCN(C(=O)c1ccco1)c1ccc(Cl)cc1	–	–	82.5	–	–	56.6
SMILES	CYP2C9 activ	CYP2C19 act	CYP2C9 inh	MRP resist rev	MRP-1 activ	CYP2C19 inh
c1ccc(Cn2nnc(-c3ccccc3)n2)cc1	·	·	·	–	–	·
COC(=O)c1ccc(Sc2ccc(Cl)cc2)c(N)c1	–	–	–	–	–	–
Nc1nc(-c2ccc(Br)s2)c(Br)s1	–	–	–	–	–	–
O=S(=O)(NCc1cc(-c2ccc(Cl)cc2)no1)c1ccccc1	–	–	–	·	–	–
OC(CN1CCN(c2ccccc2)CC1)c1c[nH]c2ccccc12 (configuration not stated)	–	–	–	–	–	56.7
COc1ccc(N2CCN(C(=O)CCCOc3cc(=O)n(C)c4ccccc34)CC2)cc1	–	–	87.8	–	–	88.4
O=C(Nc1nc2c(s1)CCCC2=O)c1cnccn1	–	–	–	–	–	–
CNCc1ccccc1Sc1ccc(OC)c(OC)c1	–	–	–	·	–	58
FC(F)(F)C(Oc1nc(NC2CCCCC2)nc(N2CCOCC2)n1)C(F)(F)F	–	–	–	–	–	–
CCc1ccccc1Nc1nc(N)nc(CSCC(=O)c2cc(C)n(C)c2C)n1	–	–	66	–	–	85
CCCCc1ccc(S(=O)(=O)Nc2cc(C)on2)cc1	–	–	96	–	–	–
C=CCn1c(-c2csc(-c3ccc(Cl)cc3)n2)n[nH]c1=S	–	–	–	–	–	81.0
Cc1nn(C)c(C)c1NC(=O)c1ccc(S(=O)(=O)N(C)C)cc1	–	–	–	–	–	–
COc1ccccc1CCNC(=O)c1ccoc1C	–	–	–	–	–	82.7
CC1CCC(NC(=O)C2c3ccccc3C(=O)N2CCCN2CCOCC2)CC1 (configuration not stated)	–	–	–	–	–	–
Cc1ccc(C)c(NS(=O)(=O)c2ccc(NC(=O)CSc3ccc(Cl)cc3)cc2)c1	·	·	·	·	–	·
O=C(NCc1ccc(F)cc1)C1CCCN(S(=O)(=O)c2cccc3nsnc23)C1 (configuration not stated)	–	–	–	–	–	–
c1ccc(CCNc2nc3ccccc3s2)cc1	–	–	82	–	–	97
c1ccc(Cn2ncc3c2ncn2nc(-c4ccncc4)nc32)cc1	·	·	·	–	·	·
OC(COC(c1ccccc1)c1ccccc1)CN1CCN(c2ccccn2)CC1 (configuration not stated)	·	·	·	·	–	·
CCOc1nc(-c2ccccc2)ccc1-c1noc(COc2ccccc2)n1	–	–	80	–	–	60
CCOC(=O)c1cc(-c2ccccc2)sc1NC(=O)CN1C(=O)NC(CC)(c2ccc(F)cc2)C1=O (configuration not stated)	–	–	–	·	–	–
c1cn2cc(-c3ccc4c(c3)OCO4)nc2s1	–	–	–	–	–	–
Cc1cccc(OCC(=O)N2CCN(C(=O)c3cccs3)CC2)c1	–	–	59.0	–	–	61.5
O=C(COc1ccc(S(=O)(=O)N2CCCC2)cc1Cl)N1CCN(c2ccccc2)CC1	–	–	84.8	–	–	88.4
SMILES	CYP2C9 activ	CYP2C19 act	CYP2C9 inh	MRP resist rev	MRP-1 activ	CYP2C19 inh
CCC(C(=O)Nc1cc(C)nn1-c1nc(C)cc(C)n1)c1ccccc1 (configuration not stated)	–	–	–	–	–	–
CC(=O)c1cc(CC=C(C)C)c(O)cc1O	–	–	79.8	·	–	–
O=C(O)c1ccc(NS(=O)(=O)/C=C/c2ccccc2)cc1O	–	–	55	–	–	–
CCOC(=O)N1CCN(CCC(=O)Nc2ccc(OC(F)(F)F)cc2)CC1	·	·	·	·	–	·
CCOC(=O)N1CCN(S(=O)(=O)c2ccc(C)cc2)C1c1ccc(OC)cc1 (configuration not stated)	–	–	–	–	–	73.8
C=CCn1c(-c2csc3ccccc23)n[nH]c1=S	–	–	78.2	·	–	93.1
CCCCNC(=O)c1onc(CCl)c1C(=O)OC	–	–	–	·	–	–
Cc1nn(C)c(C)c1C1C(C#N)=C(N)OC2=C1C(=O)CCC2 (configuration not stated)	·	·	·	·	–	·
Cn1nc(-c2ccc(OCC(=O)Nc3ccccc3)cc2)c2ccccc2c1=O	–	–	67.9	–	–	81.4

Source: PubChem (several laboratories)
